Read-outs that look alike come from different tables or passages of the source.
Legend:
Parameters in all cases: species or system human, MV4-11 + K-562 + COLO205 + SK-N-BE2 + OVCAR-8
[1] = tested on: ADRBK1; conditions: read-out: apparent Kd; compound concentrations: 100 nM and 1000 nM (sheet 'Samples'), CATDS: 0.236668950824271; n = 1
[2] = tested on: PIK3C3; conditions: read-out: apparent Kd; compound concentrations: 100 nM and 1000 nM (sheet 'Samples'), CATDS: 0.27683551604583601; n = 1
[3] = tested on: PIK3CB; conditions: read-out: apparent Kd; compound concentrations: 100 nM and 1000 nM (sheet 'Samples'), CATDS: 0.86026286553543596; n = 1
[4] = tested on: AKT1; conditions: read-out: apparent Kd; compound concentrations: 100 nM and 1000 nM (sheet 'Samples'), CATDS: 0.20624871442291401; n = 1
[5] = tested on: CSNK1D; conditions: read-out: apparent Kd; compound concentrations: 100 nM and 1000 nM (sheet 'Samples'), CATDS: 0.21502598337996101; n = 1
[6] = tested on: CSNK1E; conditions: read-out: apparent Kd; compound concentrations: 100 nM and 1000 nM (sheet 'Samples'), CATDS: 0.16970430448232399; n = 1
[7] = tested on: GSK3A; conditions: read-out: apparent Kd, n = 1
[8] = tested on: RIOK2; conditions: read-out: apparent Kd; compound concentrations: 100 nM and 1000 nM (sheet 'Samples'), CATDS: 0.18913150983507701; n = 1
[9] = tested on: AKT2; conditions: read-out: apparent Kd; compound concentrations:100 nM and 1000 nM (sheet 'Samples'); n = 1
[10] = tested on: CDK16; conditions: read-out: apparent Kd; compound concentrations:100 nM and 1000 nM (sheet 'Samples'); n = 1
[11] = tested on: CDK17; conditions: read-out: apparent Kd; compound concentrations:100 nM and 1000 nM (sheet 'Samples'); n = 1
[12] = tested on: CDKL5; conditions: read-out: apparent Kd; compound concentrations:100 nM and 1000 nM (sheet 'Samples'); n = 1
[13] = tested on: T1, DJA1; conditions: read-out: apparent Kd; compound concentrations:100 nM and 1000 nM (sheet 'Samples'); n = 1
T1 construct: gene DNAJA1

[14] = tested on: GSK3B; conditions: read-out: apparent Kd; compound concentrations:100 nM and 1000 nM (sheet 'Samples'); n = 1
[15] = tested on: JAK2; conditions: read-out: apparent Kd; compound concentrations:100 nM and 1000 nM (sheet 'Samples'); n = 1
[16] = tested on: MAPK14; conditions: read-out: apparent Kd; compound concentrations:100 nM and 1000 nM (sheet 'Samples'); n = 1
[17] = tested on: PIK3CA; conditions: read-out: apparent Kd; compound concentrations:100 nM and 1000 nM (sheet 'Samples'); n = 1
[18] = tested on: PIK3CD; conditions: read-out: apparent Kd; compound concentrations:100 nM and 1000 nM (sheet 'Samples'); n = 1
[19] = tested on: RPS6KA6; conditions: read-out: apparent Kd; compound concentrations:100 nM and 1000 nM (sheet 'Samples'); n = 1
[20] = tested on: CDC42BPA; conditions: read-out: apparent Kd; compound concentrations:100 nM and 1000 nM (sheet 'Samples'); n = 1
[21] = tested on: CDC42BPG; conditions: read-out: apparent Kd; compound concentrations:100 nM and 1000 nM (sheet 'Samples'); n = 1
[22] = tested on: CIT; conditions: read-out: apparent Kd; compound concentrations:100 nM and 1000 nM (sheet 'Samples'); n = 1
[23] = tested on: LATS1; conditions: read-out: apparent Kd; compound concentrations:100 nM and 1000 nM (sheet 'Samples'); n = 1
[24] = tested on: MAPKAPK2; conditions: read-out: apparent Kd; compound concentrations:100 nM and 1000 nM (sheet 'Samples'); n = 1
[25] = tested on: MARK2; conditions: read-out: apparent Kd; compound concentrations:100 nM and 1000 nM (sheet 'Samples'); n = 1
[26] = tested on: MARK3; conditions: read-out: apparent Kd; compound concentrations:100 nM and 1000 nM (sheet 'Samples'); n = 1
[27] = tested on: MARK4; conditions: read-out: apparent Kd; compound concentrations:100 nM and 1000 nM (sheet 'Samples'); n = 1
[28] = tested on: PAK4; conditions: read-out: apparent Kd; compound concentrations:100 nM and 1000 nM (sheet 'Samples'); n = 1
[29] = tested on: PAK6; conditions: read-out: apparent Kd; compound concentrations:100 nM and 1000 nM (sheet 'Samples'); n = 1
[30] = tested on: PKN1; conditions: read-out: apparent Kd; compound concentrations:100 nM and 1000 nM (sheet 'Samples'); n = 1
[31] = tested on: PKN3; conditions: read-out: apparent Kd; compound concentrations:100 nM and 1000 nM (sheet 'Samples'); n = 1
[32] = tested on: PRKACA; conditions: read-out: apparent Kd; compound concentrations:100 nM and 1000 nM (sheet 'Samples'); n = 1
[33] = tested on: PRKACB; conditions: read-out: apparent Kd; compound concentrations:100 nM and 1000 nM (sheet 'Samples'); n = 1
[34] = tested on: PRKCD; conditions: read-out: apparent Kd; compound concentrations:100 nM and 1000 nM (sheet 'Samples'); n = 1
[35] = tested on: PRKCI; conditions: read-out: apparent Kd; compound concentrations:100 nM and 1000 nM (sheet 'Samples'); n = 1
[36] = tested on: PRKG1; conditions: read-out: apparent Kd; compound concentrations:100 nM and 1000 nM (sheet 'Samples'); n = 1
[37] = tested on: PRKX; conditions: read-out: apparent Kd; compound concentrations:100 nM and 1000 nM (sheet 'Samples'); n = 1
[38] = tested on: ROCK2; conditions: read-out: apparent Kd; compound concentrations:100 nM and 1000 nM (sheet 'Samples'); n = 1
[39] = tested on: RPS6KA4; conditions: read-out: apparent Kd; compound concentrations:100 nM and 1000 nM (sheet 'Samples'); n = 1
[40] = compound concentrations:100 nM and 1000 nM (sheet 'Samples')

Cc1cccc(Cn2ccn3c(=O)cc(N4CCOCC4)nc23)c1 [GSK2297542A]
potency estimated from few doses [1]: 1590 nM
potency estimated from few doses [2]: 886 nM
potency estimated from few doses [3]: 48.3 nM

Clc1ccc(CNc2nccc(-c3cnn4ncccc34)n2)cc1 [GW781673X]
potency estimated from few doses [4]: 1400 nM
potency estimated from few doses [5]: 1290 nM
potency estimated from few doses [6]: 2140 nM
potency estimated from few doses ([7]; compound concentrations: 100 nM and 1000 nM (sheet 'Samples'), CATDS: 0.23143029559655601): 1130 nM
potency estimated from few doses [8]: 1670 nM

CN1CCC(C(=O)Nc2n[nH]c3nnc(-c4ccccc4)cc23)CC1.Cl [SB-678557-A]
potency estimated from few doses [9]: 2390 nM
potency estimated from few doses [10]: 1070 nM
potency estimated from few doses [11]: 1910 nM
potency estimated from few doses [12]: 75.2 nM
potency estimated from few doses [13]: 1840 nM
potency estimated from few doses [7, 40]: 3.32 nM
potency estimated from few doses [14]: 8.23 nM
potency estimated from few doses [15]: 721 nM
potency estimated from few doses [16]: 1690 nM
potency estimated from few doses [17]: 183 nM
potency estimated from few doses [18]: 173 nM
potency estimated from few doses [19]: 1150 nM

CCn1c(-c2nonc2N)nc2c(C#CC(C)(C)O)ncc(OCCCCN)c21.CCn1c(-c2nonc2N)nc2c(C#CC(C)(C)O)ncc(OCCCCN)c21.O=C(O)C(F)(F)F.O=C(O)C(F)(F)F [GSK507274A]
potency estimated from few doses [9]: 1440 nM
potency estimated from few doses [20]: 2200 nM
potency estimated from few doses [21]: 1800 nM
potency estimated from few doses [22]: 554 nM
potency estimated from few doses [7, 40]: 328 nM
potency estimated from few doses [14]: 488 nM
potency estimated from few doses [23]: 83.9 nM
potency estimated from few doses [24]: 1370 nM
potency estimated from few doses [25]: 440 nM
potency estimated from few doses [26]: 178 nM
potency estimated from few doses [27]: 629 nM
potency estimated from few doses [28]: 30.9 nM
potency estimated from few doses [29]: 99.3 nM
potency estimated from few doses [30]: 191 nM
potency estimated from few doses [31]: 13 nM
potency estimated from few doses [32]: 787 nM
potency estimated from few doses [33]: 965 nM
potency estimated from few doses [34]: 1450 nM
potency estimated from few doses [35]: 1890 nM
potency estimated from few doses [36]: 1070 nM
potency estimated from few doses [37]: 54.1 nM
potency estimated from few doses [38]: 446 nM
potency estimated from few doses [39]: 749 nM
